AmpC inh detg: blocks E. coli AmpC beta-lactamase in detergent assay | 0.041% of 370,000 active | AmpC hydrolysis of nitrocefin, absorbance 480 nm, 0.01% Triton | Potency, µM (highest dose often 114 µM), inactives show at the top dose activity change, negative = inhibition, most hits filed as inhibitors;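 further: 0% = no-compound wells and -100% = no-enzyme wells; nearly all actives have a fitted effect of over 25% in size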
Target sequence (P00811 whole entry, looked up): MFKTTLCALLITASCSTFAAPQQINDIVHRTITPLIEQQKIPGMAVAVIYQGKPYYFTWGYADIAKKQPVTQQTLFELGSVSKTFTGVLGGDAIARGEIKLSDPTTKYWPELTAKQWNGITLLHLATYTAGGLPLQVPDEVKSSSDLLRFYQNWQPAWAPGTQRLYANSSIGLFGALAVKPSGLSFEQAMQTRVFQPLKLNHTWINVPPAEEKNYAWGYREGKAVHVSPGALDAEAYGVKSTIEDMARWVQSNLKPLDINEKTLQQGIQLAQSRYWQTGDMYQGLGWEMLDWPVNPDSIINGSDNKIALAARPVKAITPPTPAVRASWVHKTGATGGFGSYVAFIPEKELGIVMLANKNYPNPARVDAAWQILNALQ
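20 mM phosphate pH 7.0 + 0.01% (detergent screen) or 0.0001% Triton X-100; 5.3 nM AmpC reagent; cpd preinc 15 min RT; nitrocefin (800 uM stock) to start; A480 q20 s × 4 min; Activity was normalised to no-enzyme and no-compound control wells.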
AmpC no deterg: AmpC beta-lactamase inhibition without detergent; 0.52% of 330,000 active; Potency, µM (doses to about 57.1 µM), for inactives: at the highest dose activity change, negative = inhibition, most hits filed as inhibitors; AID 485341; AmpC nitrocefin hydrolysis, absorbance 480 nm, 0.0001% Triton; P00811;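 further: plate controls were no compound for no effect and no enzyme for full effect; nearly all actives have a fitted effect of over 20% in size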
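AmpC (5.3 nM in the dispensed reagent) in 20 mM phosphate pH 7.0 with 0.01% (detergent screen) or 0.0001% Triton X-100 was preincubated with compounds for 15 min at room temperature. Nitrocefin was then added from an 800 uM solution, and hydrolysis was followed at 480 nm.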
RE007 growth inh: less growth of the S. pombe RE007 Vpr strain. S. pombe RE007 Vpr strain, BacTiter-Glo ATP luminescence, 24 h. Potency, µM (series often up to 92.2 µM), for inactives: top-dose activity change, negative = less growth, hits mostly inhibitors. 0.21% of 360,000 active. AID 651644; active means well fitted falling curve with a large enough effect; inconclusive means small, poorly fitted or top-dose-only effect; inactive means no such curve, though single readings can be large or run the other way; further: nearly all actives have a fitted effect of over 50% in size
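Fission yeast RE007 carrying one integrated HIV-1 vpr copy, seeded at OD 0.01 in PMG+AL medium with 23 nL pinned compound. Grown 24 h at 30 degrees; viability read by BacTiter-Glo luminescence after 5 min.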
TbPYK inhibitor: inhibitors of Trypanosoma brucei pyruvate kinase. Q57TT1. 0.12% of 410,000 active. AID 624173. TbPYK enzyme, Kinase-Glo Plus ATP luminescence, 45 min. Potency, µM (series often up to 76.8 µM), inactives show top-dose activity, negative = inhibition, hits mostly inhibitors; further: nearly all actives have a fitted effect of over 50% in size
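T. brucei PYK with substrate was exposed to pin-transferred compounds across a concentration series, then started with 130 uM ADP (final). After 45 min at room temperature, Kinase-Glo Plus luminescence was read, normalized and curve-fitted.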
Giardia FBPA inh: blocks Giardia fructose-bisphosphate aldolase activity. AID 2451. purified Giardia FBPA. Potency, µM (top dose mostly 59.6 µM), for the others: at the highest dose activity, negative = inhibition, usual class: inhibitors. 0.71% of 290,000 active; further: nearly all actives have a fitted effect of over 55% in size
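40 nM FBPA preincubated 10 min at RT with compound (up to 57.5 uM final), then substrate plus GAPDH/TPI/NAD/arsenate coupling and diaphorase/resazurin added. Fluorescence read after 20 min at RT, 525/598 nm.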
LmPK inhibitor: blocks Leishmania mexicana pyruvate kinase activity | 0.37% of 290,000 active | purified LmPK, Kinase-Glo ATP luminescence, 1 h | Potency, µM (series often up to 57.5 µM), inactives show at the top dose activity change, negative = inhibition, hits mostly inhibitors
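qHTS format; LmPK 0.1 nM; substrates PEP 0.5 mM and ADP 0.1 mM. One-hour room-temperature incubation, then coupled luciferase luminescence; 0.5 nM enzyme wells mark activation.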
* marks the source's active call; other numbers are inactive results; ? = inconclusive; / = no result shown; [ ] = another dose, or the depositor's remark. A selection: hits, their analogues and other compounds. The true share with any hit is near 1.4%. Unless noted, the call rests on the fitted dose curve; in most records, active means well fitted curve in the direction sought with a large enough effect; inconclusive means small, poorly fitted or top-dose-only effect, or another doubt; inactive means no such curve, though single readings can be large; an effect the other way counts as inactive or inconclusive. Unless noted, on the % scale 0 is the no-effect control and ±100 the full control effect; potency means the concentration at half of the fitted maximal effect.

SMILES	AmpC inh detg	AmpC no deterg	RE007 growth inh	TbPYK inhibitor	Giardia FBPA inh	LmPK inhibitor
O=C(Nc1ccc2ccccc2c1)c1onc2c1CCCC2	-6%	-41%	3.5µM*	-1%	-5%	-12%
COc1cc(-c2n[nH]c(=S)n2-c2ccc(Br)cc2)cc(OC)c1OC	-13%	-28%	1%	?	?	?
CCCc1cc(=O)[nH]c2nnc(SCC(=O)NC3CCCC3)n12	?	18µM*	7%	?	/	/
COC(=O)C(N)CCCN=C(N)N[N+](=O)[O-] (stereo not drawn)	/	/	/	/	-2%	/
O=C1/C(=C/c2ccncc2)CCc2ccccc21	4%	-12%	?	?	0%	13µM*
Cc1occc1C(=O)N/N=C/c1cnn(C)c1C	-13%	-9%	1%	-16%	-1%	16µM*
COc1ccccc1CNC(=O)Cn1c(=O)nc(-c2ccccc2F)c2cc(Cl)ccc21	15%	/	/	-1%	/	/
Cc1cccc(CC(=O)Nc2cc(C)c3c(=O)oc4ccccc4c3n2)c1	?	-14%	-1%	-1%	1%	3%
Cn1c(/C=C/c2ccccc2)nc2ccccc21	1%	-28%	?	?	-27%	5µM*
CCOc1ccc(C(=O)CCN2CCCCCC2)cc1	-17%	-11%	16µM*	-20%	-7%	-6%
COc1ccc(-c2c3c([nH]c(=S)c2C#N)CCC3)cc1	?	-55%	9%	13µM*	?	5%
CCCn1c(SCC(=O)N2CCCc3ccccc32)nc2c1c(=O)n(C)c(=O)n2C	35µM*	16%	19%	-7%	-3%	1%
CCOC(=O)c1ccccc1NS(=O)(=O)c1ccc(N2CCCCS2(=O)=O)cc1	12%	/	/	-5%	/	/
Cc1ccc(SCc2nc(-c3ccc(C(=O)NCc4ccccc4Cl)cc3)oc2C)cc1	?	/	/	-4%	/	/
Cc1nnc(N2CCN(c3ccccc3F)CC2)c2c1nnn2Cc1ccccc1Cl	24%	/	/	1%	/	/
O=C(/C=C\Nc1ccc2c(c1)OCO2)c1ccc(Cl)s1	-14%	-6%[11.4 µM]	-10%	2%	-6%	-11%
COc1ccc(C(=O)N(Cc2sccc2C)C2CCS(=O)(=O)C2)cc1Cl (stereo not drawn)	6%	/	/	1%	/	/
COC(=O)c1c(NC(=O)COC(=O)c2ccccc2O)sc2c1CCCCC2	?	-23%	4%	9%	4%	2%
COc1ccccc1OCCCn1cc(C#N)c2ccccc21	-9%	1%	2%	3%	20µM*	1%
CCOc1ccc(C2CC(c3cccc(OC)c3)n3nc(N)nc3N2)cc1 (stereo not drawn)	?	4.5µM*	4%	0%	0%	3%
COc1cc(OC)cc(-c2nc3ccccc3c(=O)o2)c1	-6%	-9%	2%	-6%	0%	3%
COc1ccc(Cl)cc1C(=O)OCC(=O)Nc1cccnc1Cl	8%	-2%	-16%	4%	/	/
COc1ccc2ncc3c(-c4ccc(C)c(C)c4)nn(CC(=O)Nc4ccccc4)c3c2c1	7%	/	/	-2%	/	/
COc1ccc(-c2csc(NC(=O)c3ccc(S(=O)(=O)N4CCc5ccccc5C4)cc3)n2)cc1	?	8.9µM*	-9%	-3%	2%	1%
Cc1ccc(O)c(-c2[nH]ncc2C(=O)c2ccc(Br)cc2)c1	-1%	5µM*	3%	8%	-1%	4%
Cc1cc2cc(CNC(=O)Nc3ccccc3)ccc2[nH]1	-4%	22µM*	-8%	-3%	-10%	-5%[11.5 µM]

Compound activity from PubChem BioAssay.
